{
  "source": "paper PMC7862700",
  "about": "“An all-to-all approach to the identification of sequence-specific readers for epigenetic DNA modifications on cytosine”",
  "assay_in_all_cases": "DAPPL (digital affinity profiling via proximity ligation, sequencing); 10 mM Tris-HCl pH 7.5, 50 mM NaCl, 1 mM DTT, 4% glycerol, room temperature, 30 min; GST-TFs on glutathione beads, 16-mer random dsDNA library, 0.1% formaldehyde crosslink after washing; high values mean tight binding",
  "conditions_in_all_cases": "protein: recombinant; tags: N-terminal GST; dsDNA, one strand shown",
  "key": {"ETV1": {"target": "ETV1 (Homo sapiens, UniProt P50549 1-477)", "sequence (P50549 whole entry, the tested form may be a part)": "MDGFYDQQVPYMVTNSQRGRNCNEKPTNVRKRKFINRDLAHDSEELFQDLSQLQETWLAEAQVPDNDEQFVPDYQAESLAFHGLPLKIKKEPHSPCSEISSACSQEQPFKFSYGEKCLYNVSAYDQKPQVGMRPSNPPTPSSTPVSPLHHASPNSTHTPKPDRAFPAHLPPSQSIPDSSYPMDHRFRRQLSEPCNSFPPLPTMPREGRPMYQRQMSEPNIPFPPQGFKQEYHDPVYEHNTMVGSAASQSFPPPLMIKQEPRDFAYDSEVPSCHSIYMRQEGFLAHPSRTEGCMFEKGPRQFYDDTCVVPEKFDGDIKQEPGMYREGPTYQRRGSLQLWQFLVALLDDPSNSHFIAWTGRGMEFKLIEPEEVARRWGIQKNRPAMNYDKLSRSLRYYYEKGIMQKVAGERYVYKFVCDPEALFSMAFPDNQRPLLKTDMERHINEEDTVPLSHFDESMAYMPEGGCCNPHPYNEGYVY", "method_in_brief": "(§1)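 Binding signal is each hexamer's read frequency for a factor divided by its frequency in the tag-only sample. The factors were GST-fused human transcription factors from yeast, captured on glutathione beads, DNA-barcoded and pooled with that sample. Pools were incubated with 200 nmole of a random double-stranded 16-mer DNA library in Tris/NaCl/DTT/glycerol buffer at room temperature for 30 min, then washed, crosslinked with 0.1% formaldehyde, proximity-ligated with BsaI/T4 ligase (1 h, 37 °C), PCR-amplified and sequenced on an Illumina NextSeq500.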"}, "ERF": {"target": "T1, ERF (Homo sapiens, UniProt P50548 1-548)", "T1 sequence": "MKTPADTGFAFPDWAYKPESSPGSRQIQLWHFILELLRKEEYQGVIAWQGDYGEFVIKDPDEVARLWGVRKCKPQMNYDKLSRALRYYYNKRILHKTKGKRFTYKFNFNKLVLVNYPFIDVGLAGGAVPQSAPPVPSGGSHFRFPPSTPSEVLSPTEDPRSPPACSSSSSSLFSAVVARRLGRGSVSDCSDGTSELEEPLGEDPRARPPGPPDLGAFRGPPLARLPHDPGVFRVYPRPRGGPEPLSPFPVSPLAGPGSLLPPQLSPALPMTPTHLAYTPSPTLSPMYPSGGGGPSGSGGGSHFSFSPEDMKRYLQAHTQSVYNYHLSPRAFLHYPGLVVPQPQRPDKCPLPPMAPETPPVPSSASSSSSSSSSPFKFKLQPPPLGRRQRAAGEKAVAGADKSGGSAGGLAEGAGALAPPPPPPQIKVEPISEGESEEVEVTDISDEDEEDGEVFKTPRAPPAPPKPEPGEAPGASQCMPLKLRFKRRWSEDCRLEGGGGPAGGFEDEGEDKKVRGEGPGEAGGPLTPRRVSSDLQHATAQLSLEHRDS", "method_in_brief": "as §1"}, "ETV3L": {"target": "T2, ETV3L (Homo sapiens, UniProt Q6ZN32 1-361)", "T2 sequence": "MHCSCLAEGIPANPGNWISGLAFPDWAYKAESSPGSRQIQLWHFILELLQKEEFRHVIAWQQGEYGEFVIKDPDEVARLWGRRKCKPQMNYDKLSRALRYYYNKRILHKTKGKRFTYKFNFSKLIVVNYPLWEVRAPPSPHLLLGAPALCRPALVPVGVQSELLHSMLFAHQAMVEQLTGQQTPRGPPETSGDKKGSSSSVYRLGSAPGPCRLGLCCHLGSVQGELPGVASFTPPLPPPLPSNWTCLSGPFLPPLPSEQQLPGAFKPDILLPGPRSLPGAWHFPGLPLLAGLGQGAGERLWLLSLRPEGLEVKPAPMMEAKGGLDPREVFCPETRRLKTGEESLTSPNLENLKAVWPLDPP", "method_in_brief": "as §1"}, "ETS2": {"target": "T3, ETS2 (Homo sapiens, UniProt P15036 1-469)", "T3 sequence": "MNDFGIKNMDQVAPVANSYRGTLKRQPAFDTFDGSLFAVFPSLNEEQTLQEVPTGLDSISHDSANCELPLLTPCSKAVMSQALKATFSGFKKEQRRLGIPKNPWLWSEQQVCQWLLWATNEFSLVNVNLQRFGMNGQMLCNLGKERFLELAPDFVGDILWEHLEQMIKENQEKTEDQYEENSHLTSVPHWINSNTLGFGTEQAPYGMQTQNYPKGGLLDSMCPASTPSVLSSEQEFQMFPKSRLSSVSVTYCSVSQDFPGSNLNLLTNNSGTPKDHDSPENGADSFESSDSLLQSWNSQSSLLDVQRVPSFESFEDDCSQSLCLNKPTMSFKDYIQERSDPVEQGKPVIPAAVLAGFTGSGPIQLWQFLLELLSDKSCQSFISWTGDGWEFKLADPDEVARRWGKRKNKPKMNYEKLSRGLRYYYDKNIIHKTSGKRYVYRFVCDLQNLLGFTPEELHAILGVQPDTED", "method_in_brief": "as §1"}, "SPDEF": {"target": "T4, SPDEF (Homo sapiens, UniProt O95238 1-335)", "T4 sequence": "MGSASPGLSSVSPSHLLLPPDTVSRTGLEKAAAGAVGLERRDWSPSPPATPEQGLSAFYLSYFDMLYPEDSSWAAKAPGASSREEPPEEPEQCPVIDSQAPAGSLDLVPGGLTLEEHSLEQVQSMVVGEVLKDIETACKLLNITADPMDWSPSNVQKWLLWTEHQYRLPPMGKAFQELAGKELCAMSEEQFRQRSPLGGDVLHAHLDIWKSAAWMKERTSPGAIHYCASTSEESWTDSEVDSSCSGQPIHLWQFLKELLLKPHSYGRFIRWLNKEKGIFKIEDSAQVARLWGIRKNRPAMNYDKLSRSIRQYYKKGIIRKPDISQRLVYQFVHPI", "method_in_brief": "as §1"}, "ETV7": {"target": "T5, ETV7 (Homo sapiens, UniProt Q9Y603 1-341)", "T5 sequence": "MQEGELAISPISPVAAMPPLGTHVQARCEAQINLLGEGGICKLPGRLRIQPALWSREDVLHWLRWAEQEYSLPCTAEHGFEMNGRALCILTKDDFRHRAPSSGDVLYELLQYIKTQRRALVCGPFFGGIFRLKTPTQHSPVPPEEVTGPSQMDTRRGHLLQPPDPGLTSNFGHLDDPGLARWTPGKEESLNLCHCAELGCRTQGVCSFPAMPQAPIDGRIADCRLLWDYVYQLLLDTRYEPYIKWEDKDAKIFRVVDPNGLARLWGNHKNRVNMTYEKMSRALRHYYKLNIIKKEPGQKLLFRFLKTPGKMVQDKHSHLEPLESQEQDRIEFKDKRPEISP", "method_in_brief": "as §1"}, "ELF5": {"target": "T6, ELF5 (Homo sapiens, UniProt Q9UKW6-2 1-255)", "T6 sequence": "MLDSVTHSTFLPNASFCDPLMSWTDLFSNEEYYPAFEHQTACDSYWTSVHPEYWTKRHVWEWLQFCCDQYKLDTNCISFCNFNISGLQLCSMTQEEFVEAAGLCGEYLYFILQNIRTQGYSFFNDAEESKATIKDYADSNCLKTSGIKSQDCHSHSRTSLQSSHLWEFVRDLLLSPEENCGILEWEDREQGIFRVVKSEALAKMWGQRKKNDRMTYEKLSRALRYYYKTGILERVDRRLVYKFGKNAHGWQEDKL", "method_in_brief": "as §1"}, "ETV3": {"target": "T7, ETV3 (Homo sapiens, UniProt P41162-2 1-143)", "T7 sequence": "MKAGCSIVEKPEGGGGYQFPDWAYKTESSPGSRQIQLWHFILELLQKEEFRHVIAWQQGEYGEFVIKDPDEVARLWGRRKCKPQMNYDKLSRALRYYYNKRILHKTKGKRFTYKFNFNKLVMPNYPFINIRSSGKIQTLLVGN", "method_in_brief": "as §1"}, "ETV6": {"target": "ETV6 (Homo sapiens, UniProt P41212 1-452)", "sequence (P41212 whole entry)": "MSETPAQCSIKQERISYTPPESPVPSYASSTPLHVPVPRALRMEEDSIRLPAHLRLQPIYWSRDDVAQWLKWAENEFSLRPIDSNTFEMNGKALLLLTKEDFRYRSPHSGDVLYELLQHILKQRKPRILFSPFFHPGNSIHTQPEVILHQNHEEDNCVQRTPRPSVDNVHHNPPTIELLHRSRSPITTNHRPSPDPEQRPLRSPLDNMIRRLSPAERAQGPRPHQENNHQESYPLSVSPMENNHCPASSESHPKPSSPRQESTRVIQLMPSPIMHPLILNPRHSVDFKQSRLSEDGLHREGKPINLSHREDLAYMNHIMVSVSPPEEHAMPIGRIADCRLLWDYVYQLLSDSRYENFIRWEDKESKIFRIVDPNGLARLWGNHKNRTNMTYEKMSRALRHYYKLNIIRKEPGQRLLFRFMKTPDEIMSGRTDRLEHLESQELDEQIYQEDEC", "method_in_brief": "as §1"}},
  "data": [
    {"sequence": "GGGTTT", "values": [
      {"measurement": "binding signal", "setting": "ETV1", "value": "1.1 fold enrichment (6-mer frequency, TF over GST control)"},
      {"measurement": "binding signal", "setting": "ERF", "value": "1.17 fold enrichment (6-mer frequency, TF over GST control)"},
      {"measurement": "binding signal", "setting": "ETV3L", "value": "1.1 fold enrichment (6-mer frequency, TF over GST control)"},
      {"measurement": "binding signal", "setting": "ETS2", "value": "1.1 fold enrichment (6-mer frequency, TF over GST control)"},
      {"measurement": "binding signal", "setting": "SPDEF", "value": "1 fold enrichment (6-mer frequency, TF over GST control)"},
      {"measurement": "binding signal", "setting": "ETV7", "value": "1.12 fold enrichment (6-mer frequency, TF over GST control)"},
      {"measurement": "binding signal", "setting": "ELF5", "value": "1.1 fold enrichment (6-mer frequency, TF over GST control)"},
      {"measurement": "binding signal", "setting": "ETV3", "value": "1.18 fold enrichment (6-mer frequency, TF over GST control)"},
      {"measurement": "binding signal", "setting": "ETV6", "value": "1.07 fold enrichment (6-mer frequency, TF over GST control)"}
    ]}
  ]
}
